Data taken from PubChem BioAssay AID1508600 (Functional Genomics Laboratory (NCATS/FGL), 2020).
The whole screen tested about 53,000 sequences, of which about 3,700 (7%) were called active.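 Rule for the calls: active = gene knockdowns whose robust z-score for IL-1 alpha signal is at least 2 or at most -2, so actives lie on both sides; inactive = the rest.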 The sample as a whole holds a higher share of actives than the screen did.

test: Components of the Cytosolic LPS Sensing Pathway: Gene Identification via Genome-wide siRNA Screen; settings: RAW264.7 macrophages, IL-1a HTRF, actives lie on both sides, screened at 100 nM (by protocol), cells primed 5 h with Pam3CSK4 first;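 note: robust z of the log signal after scaling to non-targeting control siRNA wells of the plate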
In short: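 RAW264.7; siRNA 100 nM final, RNAiMAX, 48h 37 degrees C; Pam3CSK4 5 h; LipidA + TransIT-TKO 24 h; IL-1a HTRF; CellTiter-Glo viability; robust z vs negative-control median.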

Sequence	z-score
GGCGUGAAAAUAGGAGAAUTT against Extl2	-1.77 (inactive)
GGAUCAAAGGAAGAAGGGCTT against Zbtb24	-0.00585 (inactive)
CGGUAGAGUGCUUACGCAATT against Camk2g	0.869 (inactive)
CCAGUGACAUUCAAUACCUTT against Lrif1	-1.52 (inactive)
GCCAUUGCUAUCCAUCGUGTT against Ddx39b	-2.57 (active)
GGAUACCUACCUGGACAGUTT against Dlgap4	-1.23 (inactive)
GCAGUAAGUCAGUGCCUCATT against Atxn1	1.51 (inactive)
GGGAAAUGUUGUAGUAGAUTT against Rars2	0.535 (inactive)
CCCGAGAUGAGGAACUUUUTT against Ndnf	-0.359 (inactive)
UUGACUCACCUUCCGAGGUTT against Lce1a1	0.0827 (inactive)
CGAAGUGAAAAGUAUGACCTT against Lrrc72	-0.083 (inactive)
CCCAAAUCCUACGAAGCCUTT against Tanc1	-1.9 (inactive)
GCUCAUUGAGUACAAGACCTT against Ndufs2	1.76 (inactive)
GGAGUGUUUUACCUCUUUCTT against Nudt13	0.911 (inactive)
GCUCAUGUCAGGAGAGAGUTT against Ocel1	-2.41 (active)
GCAUGAUAUCAGUGGCAAGTT against Itga11	-2.41 (active)
GCAAGUAGCAUCUCUGAUUTT against Nfs1	1.03 (inactive)
CCAAUUCAAUUAGACUAGATT against 9430015G10Rik	0.89 (inactive)
CGCAAACAAACCUUAACAGTT against Maneal	2.21 (active)
CCCAGAGCAUGCCAUCAACTT against Orm3	-0.38 (inactive)
GGGACAACACAUUAACUUATT against Uckl1	1.41 (inactive)
GGACAUUGAGAACAUUAUCTT against Caln1	-1.14 (inactive)

Sequence	z-score
CCUGUAAGAACCUUGCCUATT against Sytl3	0.733 (inactive)
GGCGAAAAAGAACUUCUCCTT against Prrx1	-2.17 (active)
GAGCCAAGUACCAUCUAUATT against Olfr389	2.28 (active)
CCGCCUAAAUGACUUGACATT against Fbxw14	-1.1 (inactive)
GGCUGGUCUCCAAACCCAATT against F13b	0.229 (inactive)
GGACCAAAGAUGCAUCAGUTT against Zfyve16	-0.788 (inactive)
GCCAGGAUCCAUCAAUUCCTT against Olfr376	-1.84 (inactive)
GGUUAUGGUAUUAACAGGUTT against Slc17a4	0.112 (inactive)
GGACUUUCUAAGGGUAAAATT against Luzp1	-0.0646 (inactive)
GGGUGAAAUCUAUCUCCAUTT against Agfg1	-1.85 (inactive)
GGUGACACAGCUGCUUUUCTT against Dact2	0.107 (inactive)
GGAGCAGAACAUUAUCUUCTT against Tnn	0.603 (inactive)
GGCAGUUAUUUCUAUCUUATT against 1700018F24Rik	0.683 (inactive)
GGGUUUCUGUGAGAGACAATT against Ube2f	1.01 (inactive)
GGUUCACAUCCUCCUCAGATT against Twist2	1.08 (inactive)
GGGAGAUCUCUCACAGAUCTT against Gja10	1.41 (inactive)
GCAACACCUUAUGUUUCAUTT against Cab39	1.68 (inactive)
GCCUAUGCUCAACUUCUCGTT against Thap4	-3.31 (active)
GGAGAAACCAGCUAAAGGATT against Car9	-0.235 (inactive)
CCGGGUCAUUAUCUAUCAATT against Puf60	-0.383 (inactive)
GCAGCUAAGCACUGGAAAATT against Coq4	0.318 (inactive)
GACAAGGCUUCAUAAAAAGTT against Qrich1	-0.312 (inactive)

Sequence	z-score
GGAAAAACAGUGCAGAUGGTT against Smchd1	0.228 (inactive)
GCUGUUAUAACCUUGUUACTT against Rspry1	1.19 (inactive)
GAAAUUCUUCCAGUGGAAGTT against Lrp2bp	0.958 (inactive)
GCUCAACCCAUUCUUUGAUTT against Cep295nl	0.407 (inactive)
GGGACAGUUAGUCAGUAAGTT against Pus7l	0.196 (inactive)
GGUCUCCACUGAGGACUGUTT against Ndufa2	0.284 (inactive)
GGACUUUCGAGACAAGCUGTT against Barhl1	-1.21 (inactive)
GCAACUUUAAUGACAGCGUTT against Moxd1	-0.211 (inactive)
GGAGUUAUUAACUGAAGAGTT against Cyp2c55	0.0702 (inactive)
GGCUUUGAUCAGCAUGAGCTT against Pak4	-2.07 (active)
GGCAGUUGUGAACUUUCUCTT against Telo2	0.243 (inactive)
GGACAACUCAGAUUGGACUTT against Adprhl2	-1.22 (inactive)
GGGUAAUCAGAUUGAAAGATT against Dnah5	0.0753 (inactive)
GCGAGCUAAUGUCACAUUCTT against Il17ra	3.74 (active)
CCCUGCUCUCACUUGUUUATT against Olfr643	-0.446 (inactive)
GGCAGGUGAAUGUGGUAGATT against Btbd17	0.165 (inactive)
GCCAGUACUCUGCUUGUGATT against Naif1	-1.64 (inactive)
GGAACUCCAGCUUUUGGUCTT against Sox13	2.51 (active)
GGCAAAAGCGAAGAAUUUATT against E2f5	2.69 (active)
GGAUCUCAAUGUUCACUUGTT against Bpifb2	-0.817 (inactive)
GCACUACCAAGGCGAUAACTT against Tspan18	-0.624 (inactive)
GGAACCAAUCUGUCUCUCCTT against Cbfb	-2.07 (active)

Sequence	z-score
GCACAUUUGGACAACCAAUTT against AU018091	-0.973 (inactive)
GGAAGAGGACACAUUAGGCTT against Gtsf1l	0.11 (inactive)
GGUCAAGUAUCUGAGAAAATT against Selenoh	0.154 (inactive)
GGAUUCUUCGCUCCAAUGATT against Pacs1	0.73 (inactive)
GGAAAGAAAUGAAUCAGUATT against Rnf216	0.882 (inactive)
GGUCUACUGGCGUAAUUACTT against Vsig4	-0.365 (inactive)
GUUGGUAGAUUCAGUUUUCTT against Vmn1r89	1.88 (inactive)
GGGAAUUUGGGCAUGAUCATT against Olfr44	-2.02 (active)
GGACUUCUUCACCAUCUGGTT against Lcat	-1.3 (inactive)
GGCAGUUUGACAACUUUAATT against Fibp	-0.653 (inactive)
GGAACUUUUCAUCCUGAAGTT against Fgl1	0.0919 (inactive)
CCUACUACUUCGUUAUCCGTT against Chrna2	0.447 (inactive)
GGACAAAGUUGUUCCUUCUTT against Zfp13	-2.62 (active)
CCUGGCAGUAAAAGAUUGCTT against Ndst3	0.836 (inactive)
CCCGGUUAGCCUUUGAUUGTT against Lamc3	0.576 (inactive)
GGGUUCCAGUUUGUUUCCUTT against Cnbp	-0.901 (inactive)
GGUCAGUGGAGCUCUCUAUTT against Fam234a	1.43 (inactive)
GGAAACAAAUGAGUGCCUGTT against Bloc1s5	2.02 (active)
GCACCUUUGAGUGCAACAUTT against Rnf185	-2.37 (active)
GGCUAUUUUGCUGUACCUCTT against Gbgt1	0.589 (inactive)
GGUUUGUUUUUGUUCGUUUTT against Cytip	-0.067 (inactive)
GGAUGAAGAUGGAGAUCUUTT against Tfg	2.14 (active)

Sequence	z-score
GGAUCUGUUACUCUGAUACTT against Pias4	0.847 (inactive)
CGAGAUGAAUUUCUAGUAGTT against Tubgcp3	1.47 (inactive)
GGGUAUUUUACCACUACUUTT against Psg23	0.32 (inactive)
GGACUUUGGUUUUUGUAAGTT against Vasn	-1.72 (inactive)
GGCUGCUUAACCUUGAUAATT against Lrrd1	0.529 (inactive)
GGAAAUUGGGACUCACAUCTT against Trappc13	-0.0912 (inactive)
CGAUAUCAAGAGUGCAUGATT against Gas6	2.97 (active)
GGAUCCAGAAAGUCCAGAUTT against Nt5c3b	0.918 (inactive)
GCCUACAGGAGUGAGAUAATT against Arhgap33os	-1.36 (inactive)
GGAUCCAGACUUAAGCUUATT against Zgpat	2.57 (active)
GGCCAUACGCAAGCUCAAGTT against Rtl5	-2.96 (active)
GCGAUCCUGACUUGUUCAATT against Kdm6b	2.27 (active)
GCCAACAAUAUAAUUCAAGTT against Abca5	1.64 (inactive)
GCACAUAAAAUGCUCACUGTT against Rgr	-0.084 (inactive)
GGAGUGGAAGAAGAAGUAUTT against Agap3	0.177 (inactive)
GGGCCUGUACAUCUUCCAATT against Anpep	0.926 (inactive)
CCCAGAGCCAGGUUCAAACTT against AY702103	0.78 (inactive)
GGACACGUUUCUGUGUUGUTT against Tspan32	0.304 (inactive)
CCUACUGUCUAAGAAUACATT against Olfr1138	-1.65 (inactive)
GGAAACCUGAUACUAACAATT against Afmid	-1.88 (inactive)
